Data: PubChem BioAssay AID624330 (Southern Research Specialized Biocontainment Screening …, 2012)
The whole screen tested about 340,000 compounds, of which about 2,100 (0.62%) were called active.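 How the source made its calls: active means first-screen hits whose inhibition reached a set limit at any dose in the follow-up dose series; inconclusive means inhibition above the set first-screen limit but never retested; inactive means the rest.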 Only a sample is shown. Potency and affinity values are given separately.

The compounds below were run against Rac GTPase-activating protein 1 (Homo sapiens) (UniProt Q9H0H5) (assay: blockers of MgcRacGAP-driven Rac1 GTP hydrolysis – biochemical, ADP Hunter fluorescence, primary and confirmatory, confirmation (AID 624330;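 further: fluorescence reports GDP produced by GAP-driven GTP hydrolysis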)). Conditions: MgcRacGAP-stimulated Rac1 GTP hydrolysis, at 30 µM, hits give high values, GST-tagged Rac1 F28L mutant substrate.
Rac GTPase-activating protein 1 (Homo sapiens), sequence (Q9H0H5 whole entry, looked up): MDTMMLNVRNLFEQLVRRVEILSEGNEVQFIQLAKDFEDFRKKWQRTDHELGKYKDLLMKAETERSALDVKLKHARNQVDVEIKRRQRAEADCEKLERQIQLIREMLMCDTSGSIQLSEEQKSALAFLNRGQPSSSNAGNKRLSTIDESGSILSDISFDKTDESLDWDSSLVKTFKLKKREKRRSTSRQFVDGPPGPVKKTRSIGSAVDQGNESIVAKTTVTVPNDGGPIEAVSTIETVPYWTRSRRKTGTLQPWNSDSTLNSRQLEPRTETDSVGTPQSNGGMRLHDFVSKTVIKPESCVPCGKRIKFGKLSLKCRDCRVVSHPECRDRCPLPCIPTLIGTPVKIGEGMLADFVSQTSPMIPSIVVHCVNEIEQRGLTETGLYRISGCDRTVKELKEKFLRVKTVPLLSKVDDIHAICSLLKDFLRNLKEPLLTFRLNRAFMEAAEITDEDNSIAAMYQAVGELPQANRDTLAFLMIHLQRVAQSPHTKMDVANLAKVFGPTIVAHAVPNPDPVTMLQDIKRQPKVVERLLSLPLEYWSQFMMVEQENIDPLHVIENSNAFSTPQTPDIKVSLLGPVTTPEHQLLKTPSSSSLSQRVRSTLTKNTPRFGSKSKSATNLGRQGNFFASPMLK

inhibition, inactive:
O=[N+]([O-])c1ccc(C2=Nn3c(Cn4nnc5ccccc54)nnc3SC2)cc1 10.3%
COc1cccc(Oc2cnc(N)nc2-c2ccc(OC)cc2O)c1 6.49%
C=C(C)COc1ccc(-c2nc(N)ncc2Oc2ccccc2OCC)c(O)c1 10.4%
COc1cccc(Oc2cncnc2-c2ccc(OC)cc2O)c1 8.42%
CCOc1ccc(-c2nc(N)ncc2Oc2ccc(OC)cc2)c(O)c1 1.9%
C=C(C)COc1ccc(-c2nc(N)ncc2Oc2ccc(OC)cc2)c(O)c1 -7.13%
CCOc1ccc(-c2[nH]ncc2Oc2ccccc2OCC)c(O)c1 6.69%
Cc1ccc(S(=O)(=O)N2CCOCC2)cc1C(=O)OCC(=O)NC1CCCC1 3.52%
CC(C)(C)NC(=O)NC(=O)COC(=O)CNC(=O)c1cccc(F)c1 0.76%
CCOC(=O)Cc1csc(NC(=O)CN2CCOCC2)n1 5.22%
O=C1NC2(CCc3ccccc32)C(=O)N1CCOc1ccc(Cl)cc1 (centres undefined) 2.47%
CCN(C1CCS(=O)(=O)C1)S(=O)(=O)c1ccc(Cl)s1 (centres undefined) 4.17%
CCOC(=O)C1=C(O)CSC1=Nc1cccc2ccccc12 1.02%
c1ccc2nc3ccccc3nc2c1 2.14%
Cc1cccc(CN2CCN(C(=O)c3cccc4ccccc34)CC2)c1 15.3%
COc1ccc(OC)c(CN2CCN(C(=O)c3cccc4ccccc34)CC2)c1 13.1%
COc1cccc(CN2CCN(C(=O)c3cccc4ccccc34)CC2)c1OC 17.9%
Cc1ccc(CN2CCN(C(=O)c3cccc4ccccc34)CC2)cc1 23.8%
Cc1cc(C)c(C)c(OCCCN(C)C)c1 17%
CSc1nnnn1-c1cccc(O)c1 -2.6%
Cc1cc(Cl)ccc1Oc1ncnc2onc(C)c12 4.86%
CCOCCCNC(=O)c1ccc(OC2CCN(C(C)=O)CC2)c(OC)c1 9.51%
COCc1cc(Sc2ccc(Cl)cc2)nc(C)n1 3.56%
COCc1cc(NCc2ccc(Cl)cc2)nc(C)n1 5.03%
CN(C1=NC(=O)C(CC(=O)O)S1)c1ccc(O)cc1 (centres undefined) 2.49%
CC(C)(C)c1ccc(C2=NC(=O)C(CC(=O)O)S2)cc1 (centres undefined) 10.5%
Cc1nn(CC(=O)NCC(C)c2ccccc2)c(=O)c2cc3occc3n12 (centres undefined) 10%
Cc1ccc(-c2csc3ncnc(SCC(=O)c4ccc5c(c4)OCCO5)c23)cc1 1.98%
CC1Cc2ccccc2N1C(=O)COc1ccc2c(c1)OCO2 (centres undefined) -12.8%
CC(=O)N1CCN(c2ccc(NC(=O)c3ccco3)cc2)CC1 8.89%
CC(=O)N1CCN(c2ccc(NCc3ccc(-c4cccc(Cl)c4)o3)cc2)CC1 15%
CC(=O)N1CCN(c2ccc(NCc3ccc(-c4ccc(Br)cc4)o3)cc2)CC1 5.41%
CC(=O)c1ccc(N2CCN(C(=S)NCc3ccco3)CC2)cc1 3.83%
COc1ccc(N2CCN(C(CNC(=O)OCc3ccccc3)c3ccco3)CC2)cc1 (centres undefined) 23%
COc1ccc(C2(C)NC(=O)N(CC(=O)Nc3c(C)n(C)n(-c4ccccc4)c3=O)C2=O)cc1 (centres undefined) -6.4%
CC(C)(C)OC(=O)C[C@@H]1C/C=C\C[C@H](CC(=O)N(CCO)Cc2ccccc2)C(=O)N[C@H](Cc2ccccc2)COC1=O -1.04%
N#C/C(=C\c1cc([N+](=O)[O-])c(N2CCOCC2)cc1N1CCOCC1)c1nc2ccccc2[nH]1 6.08%
N#C/C(=C\c1ccc(N2CCOCC2)c([N+](=O)[O-])c1)c1nc2ccccc2[nH]1 1.39%
N#C/C(=C\c1ccc(-c2ccc(C(=O)O)cc2)o1)c1nc2ccccc2[nH]1 2.64%
N#C/C(=C\c1ccc(Sc2ccccc2)o1)c1nc2ccccc2[nH]1 11.4%
CC1CN(C(=O)COC(=O)c2ccc3ccccc3c2)CC(C)O1 (centres undefined) 8.18%
CCCCOC(=O)c1cccc(NC(=O)CC)c1 -6.05%
O=C(C[C@H]1C/C=C\C[C@H](NC(=O)OCC2c3ccccc3-c3ccccc32)C(=O)OC[C@H](Cc2ccccc2)NC1=O)N[C@H](CO)Cc1ccccc1 3.81%
CC(OC(=O)CC(C)c1ccccc1)C(=O)Nc1ccc(Cl)cn1 (centres undefined) 4.3%
COc1ccc(/C=C/c2nc(N)nc(-c3ccccc3O)n2)cc1OC 4.75%
COc1cc(/C=N/n2c(C)nc3ccccc3c2=O)cc(OC)c1O 7.15%
COc1ccc(/C=N/n2c(C)nc3ccccc3c2=O)cc1OC 3.76%
CCCc1nc2ccccc2c(=O)n1/N=C/c1ccccc1O 11.4%
COc1ccc(/C=C/c2nc3ccccc3c(=O)n2-c2cccc(C(=O)O)c2)cc1 6.96%
COc1ccc(-n2c(/C=C3\C(=O)N(C)c4ccccc43)nc3ccccc3c2=O)cc1 9.39%
CCCc1nc2ccccc2c(=O)n1/N=C/c1ccc(O)cc1 6.59%
C/C=C/c1ccc(O)c(OC)c1 21.3%
O=C(CN1CCN(C(=O)C2CCCO2)CC1)Nc1cc(C(F)(F)F)ccc1Cl (centres undefined) 4.9%
CCOC(=O)C1CCN(C(=O)c2cc(S(=O)(=O)N3CCCCCC3)ccc2OC)CC1 0.78%
CCCCNC(=O)NC(C(=O)OC)C12CC3CC(CC(C3)C1)C2 (centres undefined) 0.62%
CCCN(CCC)CCNS(=O)(=O)c1ccc2c(c1)CCN2C(=O)C1CCC1 12.9%
CCCCN(CCCC)S(=O)(=O)c1ccc(NS(=O)(=O)c2ccc(NC(C)=O)cc2)cc1 5.52%
COc1ccc(-c2nn(-c3ccccc3)cc2C(=O)NC2CCCCC2C)cc1 (centres undefined) 7.37%
CCOCCCNC(=O)C1CCCN(S(=O)(=O)c2ccc(-n3cnnn3)cc2)C1 (centres undefined) 1.87%
